The source of these data is PubChem BioAssay (EPA / NIEHS).

Test [1] has as its target Transcriptional activator Myb (Homo sapiens) (UniProt P10242). Briefly: ATG_Myb_CIS: Attagene CIS-FACTORIAL HepG2 Assay for human Myeloblastosis (Myb) Proto-Oncogene Transcription Factor (AID 2282986). To be noted: HepG2 Attagene CIS-FACTORIAL Myb reporter transcription; actives raise or lower the signal. A digest of the protocol: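 Endogenous transcription factor activity at a Myb-responsive cis element is reported in human liver HepG2 cells after 24 h chemical treatment. Reporter mRNA is detected by RT-PCR and capillary electrophoresis fluorescence, with DMSO as baseline.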

In test [2] the target is Nuclear respiratory factor 1 (Homo sapiens) (UniProt Q16656). Briefly: ATG_NRF1_CIS: Attagene CIS-FACTORIAL HepG2 Assay for human Nuclear Respiratory Factor 1 (NRF1) Orphan Gene (AID 2282987). To be noted: HepG2 NRF1 cis-element reporter, Attagene multiplex; actives raise or lower the signal. A digest of the protocol:
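Human hepatoma HepG2 cells carrying transfected promoter-regulated reporter units were incubated with test chemicals for 24 h. Reporter transcripts were measured by RT-PCR plus capillary electrophoresis, and endpoints derived by bidirectional fitting with DMSO as baseline.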

A short description of test [3]: ATG_NFI_CIS: Attagene CIS-FACTORIAL HepG2 Assay for human Nuclear Factor I (NFI) (AID 2282989). As to conditions: HepG2 cis-regulatory reporter, NFI response element transcription; actives raise or lower the signal. A digest of the protocol: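 HepG2, transient MRTU, 24 h exposure; RNA→cDNA→PCR→FAM label→HpaI→CE fluorescence. Bidirectional fit, DMSO = baseline.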
Test [4] can be described thus: ATG_NRF2_ARE_CIS: Attagene CIS-FACTORIAL HepG2 Assay for human Nuclear Factor Erythroid 2 Related Factor 2 (NFR2) response to Antioxidant Response Elements (ARE) (AID 2282992).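 On AC50: reporter mRNA level measured by RT-PCR and capillary electrophoresis fluorescence.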 As to conditions: HepG2 Attagene ARE/NRF2 reporter, transcription factor activity; actives raise or lower the signal. The gist of the method: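 Endogenous transcription factor activity in human liver HepG2 cells is tracked via a cis-element-driven reporter within a multiplexed set. mRNA induction is read by RT-PCR and capillary electrophoresis after 24 h, with DMSO as baseline.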

The nature of test [5]: ATG_Oct_MLP_CIS: Attagene CIS-FACTORIAL HepG2 Assay for human Octamer-Binding Transcription Factor (Oct) (AID 2282993). To be noted: HepG2 Attagene cis-factorial Oct reporter, mRNA; actives raise or lower the signal. A digest of the protocol: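 Multiplexed cis-reporter assay in human liver HepG2 cells, 24 h incubation. Reporter RNA amplified and labelled, then resolved by capillary electrophoresis; DMSO serves as negative control and baseline.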

The nature of test [6]: BSK_3C_TissueFactor: BioMAP Diversity Plus: 3C Assay for Tissue Factor Biomarker Activity (AID 2282997). As to conditions: BioMAP 3C HUVEC, tissue factor biomarker readout; actives raise or lower the signal. A digest of the protocol: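 In this endothelial system, HUVEC are treated for 24 h and Tissue Factor is assessed by ELISA, normalised to DMSO.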
Test [7] is described as follows: BSK_3C_uPAR: BioMAP Diversity Plus: 3C Assay for Urokinase-type plasminogen activator receptor (uPAR) Biomarker Activity (AID 2282998). To be noted: BioMAP 3C HUVEC, uPAR biomarker ELISA; actives raise or lower the signal. A digest of the protocol: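 Dose primary human umbilical vein endothelial cells, incubate 24 h, measure cell-surface uPAR by ELISA, then fit the signal in both directions against the DMSO negative control.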
For orientation: In an ELISA, binding on a coated surface is turned into a signal by an enzyme label.

Test [8] in a line: BSK_3C_VCAM1: BioMAP Diversity Plus: 3C Assay for Vascular cell adhesion molecule 1 (VCAM1) Biomarker Activity (AID 2282999). To be noted: BioMAP 3C HUVEC, VCAM1 ELISA, cytokine-stimulated; actives raise or lower the signal. A digest of the protocol: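 HUVEC primary cells, 24 h compound exposure; VCAM-1 by ELISA; gain/loss of signal fitted bidirectionally vs DMSO baseline.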
Test [9] in a line: BSK_4H_Eotaxin3: BioMAP Diversity Plus: 4H Assay for Eotaxin 3 Biomarker Activity (AID 2283000).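 On outcome: CCL26 protein level quantified by ELISA in parallel with SRB cytotoxicity check.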 As to conditions: primary human endothelial cells (HUVEC); actives raise or lower the signal. The gist of the method: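 ELISA quantitation of CCL26 (Eotaxin-3) protein from chemically dosed human vascular endothelial cells at 24 h; increases and decreases both scored relative to DMSO-treated baseline.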

Read-out in test [10]: Intercellular Adhesion Molecule 1 (ICAM1), ICAM1 (gene 3383)
Briefly: BSK_3C_ICAM1: BioMAP Diversity Plus: 3C Assay for Intercellular Adhesion Molecule 1 (ICAM1) Biomarker Activity (AID 2283003). As to conditions: primary human endothelial cells (HUVEC); actives raise or lower the signal. A digest of the protocol:
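ELISA readout of ICAM1 in human umbilical vein endothelial cells in the 3C system, taken 24 h post-dose. Gain or loss of signal versus DMSO was fitted in both directions, with SRB total-protein staining run in parallel.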

The nature of test [11]: BSK_3C_Proliferation: Cell Proliferation Assessment in the BioMAP Diversity Plus: 3C Assay (AID 2283006).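 On AC50: potency may reflect either rise or fall in cell number versus DMSO.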 To be noted: primary human endothelial cells (HUVEC). A digest of the protocol:
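Proliferation as total protein: sulforhodamine B (0.1%) stain of TCA-fixed subconfluent human umbilical vein endothelial cells, absorbance 560 nm, 48 h after dosing. Activity fitted in both directions against DMSO baseline.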

In test [12] the target is Nuclear receptor subfamily 1 group I member 2 (Homo sapiens) (UniProt O75469). Briefly: ATG_PXR_TRANS: Attagene TRANS-FACTORIAL HepG2 Assay for human Pregnane X Receptor (PXR) (AID 2283008; active means hit-call score of the fitted dose curve at least 0.9, where 1 is the maximum). A digest of the protocol:
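HepG2 transfected (FuGene 6) with GAL4-UAS reporter units + PXR-Gal4 chimera; dosed 24 h. Total RNA → oligo(dT) RT → PCR → 6-FAM primer extension → HpaI cut → CE. Gain-of-signal vs DMSO.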

Test [13] in a line: ATG_NF_kB_CIS: Attagene CIS-FACTORIAL HepG2 Assay for human Nuclear Factor Kappa B (NF-kB) (AID 2282991). To be noted: HepG2 Attagene cis-factorial NF-kB reporter mRNA; actives raise or lower the signal. The gist of the method:
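Multiplexed cis-reporter assay in transiently transfected HepG2. 24 h treatment; RNA isolated, RT-PCR, labelled fragments resolved by CE. DMSO baseline.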

For test [14], the target named is human Peroxisome Proliferator-activated Receptor delta (PPARd), PPARD (gene 5467) (UniProt Q03181). Briefly: ATG_PPARd_TRANS: Attagene TRANS-FACTORIAL HepG2 Assay for human Peroxisome Proliferator-activated Receptor delta (PPARd) (AID 2283002; active means hit-call score of the fitted dose curve at least 0.9, where 1 is the maximum). A digest of the protocol:
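HepG2 cells transiently transfected with GAL4-UAS multiplexed reporter units driven by exogenous chimeric NR-GAL4 proteins; 24 h compound exposure. Reporter mRNA measured by RT-PCR, 6-FAM primer extension, HpaI digestion and capillary electrophoresis; gain of signal fitted relative to DMSO.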

The target in test [15] is Peroxisome proliferator-activated receptor gamma (Homo sapiens) (UniProt P37231). Briefly: ATG_PPARg_TRANS: Attagene TRANS-FACTORIAL HepG2 Assay for human Peroxisome Proliferator-activated Receptor-gamma (PPARg) (AID 2283007; active means hit-call score of the fitted dose curve at least 0.9, where 1 is the maximum). The gist of the method:
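Human hepatoma HepG2, transient MRTU transfection, 24 h treatment. mRNA reporter signal by RT-PCR plus capillary electrophoresis, fluorescence detection; fitted for increase over DMSO negative control.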

Test [16] deals with Cellular tumor antigen p53 (Homo sapiens) (UniProt P04637). Put plainly: ATG_p53_CIS: Attagene CIS-FACTORIAL HepG2 Assay for human p53 Transcription Factor (AID 2282994). To be noted: HepG2 p53 cis-element reporter, Attagene mRNA; actives raise or lower the signal. The gist of the method:
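Steps: transfect HepG2 with multiplexed cis reporter constructs; dose chemicals 24 h; extract RNA, reverse-transcribe, PCR-amplify reporter sequences; FAM-label, HpaI-digest, resolve fragments by CE. Activity fitted both directions relative to DMSO.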

The target in test [17] is human Peroxisome Proliferator-activated Receptor alpha (PPARa), PPARA (gene 5465) (UniProt Q07869). Put plainly: ATG_PPARa_TRANS: Attagene TRANS-FACTORIAL HepG2 Assay for human Peroxisome Proliferator-activated Receptor alpha (PPARa) (AID 2283001; active means hit-call score of the fitted dose curve at least 0.9, where 1 is the maximum). A digest of the protocol:
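HepG2, transient MRTU transfection, 24 h treatment. RT-PCR → FAM labelling → capillary electrophoresis. Fit vs DMSO, positive direction.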

In test [18] the target is Retinoic acid receptor alpha (Homo sapiens) (UniProt P10276). Put plainly: ATG_RARa_TRANS: Attagene TRANS-FACTORIAL HepG2 Assay for human Retinoic Acid Receptor alpha (RARa) (AID 2283005; active means hit-call score of the fitted dose curve at least 0.9, where 1 is the maximum). A digest of the protocol: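 HepG2 transiently transfected with multiplex GAL4-UAS reporter units including a human RARa–GAL4 chimera; 24 h compound exposure. Reporter mRNA quantified by RT-PCR, 6-FAM labeling and capillary electrophoresis; gain of signal versus DMSO.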
Sequence of Retinoic acid receptor alpha (Homo sapiens) (P10276 whole entry, looked up, the tested form may be a part): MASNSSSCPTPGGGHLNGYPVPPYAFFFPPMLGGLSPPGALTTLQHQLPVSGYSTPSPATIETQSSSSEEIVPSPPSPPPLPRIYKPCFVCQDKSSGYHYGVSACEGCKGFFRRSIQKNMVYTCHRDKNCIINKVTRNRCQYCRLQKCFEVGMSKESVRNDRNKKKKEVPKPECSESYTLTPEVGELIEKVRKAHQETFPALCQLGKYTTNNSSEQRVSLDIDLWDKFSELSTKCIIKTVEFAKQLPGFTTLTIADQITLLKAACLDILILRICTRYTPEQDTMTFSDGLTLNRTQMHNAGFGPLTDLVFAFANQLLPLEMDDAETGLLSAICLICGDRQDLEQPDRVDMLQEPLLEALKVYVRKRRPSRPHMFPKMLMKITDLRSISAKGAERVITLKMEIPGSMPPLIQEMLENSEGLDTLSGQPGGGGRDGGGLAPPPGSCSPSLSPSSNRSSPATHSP

Structures are written as SMILES. Records with an inconclusive call do not appear. Calls of active or inactive are those of the source. How the source made its calls, unless noted: active means hit-call score of the fitted dose curve at least 0.9, where 1 is the maximum; inactive means score below 0.9.

Sequence of human Peroxisome Proliferator-activated Receptor delta (PPARd), PPARD (gene 5467) (Q03181 whole entry, looked up, the tested form may be a part): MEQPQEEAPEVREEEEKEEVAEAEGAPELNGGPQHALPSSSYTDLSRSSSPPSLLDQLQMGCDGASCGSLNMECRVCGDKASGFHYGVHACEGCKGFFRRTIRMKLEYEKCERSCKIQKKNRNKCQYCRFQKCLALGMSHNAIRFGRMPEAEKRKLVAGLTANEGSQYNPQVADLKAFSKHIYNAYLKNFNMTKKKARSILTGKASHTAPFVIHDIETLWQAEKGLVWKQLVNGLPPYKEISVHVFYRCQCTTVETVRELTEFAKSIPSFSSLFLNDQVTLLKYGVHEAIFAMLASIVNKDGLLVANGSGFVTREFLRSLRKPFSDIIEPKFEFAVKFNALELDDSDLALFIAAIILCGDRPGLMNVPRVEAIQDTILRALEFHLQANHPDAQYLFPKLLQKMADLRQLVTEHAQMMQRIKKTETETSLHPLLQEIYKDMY
Sequence of Nuclear respiratory factor 1 (Homo sapiens) (Q16656 whole entry, looked up): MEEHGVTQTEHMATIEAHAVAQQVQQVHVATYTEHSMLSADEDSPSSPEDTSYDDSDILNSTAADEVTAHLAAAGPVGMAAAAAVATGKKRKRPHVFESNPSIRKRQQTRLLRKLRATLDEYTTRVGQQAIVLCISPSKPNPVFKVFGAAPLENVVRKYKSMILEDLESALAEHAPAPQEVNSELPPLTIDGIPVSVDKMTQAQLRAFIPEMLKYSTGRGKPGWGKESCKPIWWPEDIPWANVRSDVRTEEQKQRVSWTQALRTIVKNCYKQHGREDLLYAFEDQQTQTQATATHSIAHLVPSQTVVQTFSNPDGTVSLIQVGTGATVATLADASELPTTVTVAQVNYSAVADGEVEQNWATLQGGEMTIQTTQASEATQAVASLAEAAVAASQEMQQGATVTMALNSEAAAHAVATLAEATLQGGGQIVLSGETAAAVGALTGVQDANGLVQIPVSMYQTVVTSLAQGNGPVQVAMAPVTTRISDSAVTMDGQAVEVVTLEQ
Sequence of Peroxisome proliferator-activated receptor gamma (Homo sapiens) (P37231 whole entry, looked up): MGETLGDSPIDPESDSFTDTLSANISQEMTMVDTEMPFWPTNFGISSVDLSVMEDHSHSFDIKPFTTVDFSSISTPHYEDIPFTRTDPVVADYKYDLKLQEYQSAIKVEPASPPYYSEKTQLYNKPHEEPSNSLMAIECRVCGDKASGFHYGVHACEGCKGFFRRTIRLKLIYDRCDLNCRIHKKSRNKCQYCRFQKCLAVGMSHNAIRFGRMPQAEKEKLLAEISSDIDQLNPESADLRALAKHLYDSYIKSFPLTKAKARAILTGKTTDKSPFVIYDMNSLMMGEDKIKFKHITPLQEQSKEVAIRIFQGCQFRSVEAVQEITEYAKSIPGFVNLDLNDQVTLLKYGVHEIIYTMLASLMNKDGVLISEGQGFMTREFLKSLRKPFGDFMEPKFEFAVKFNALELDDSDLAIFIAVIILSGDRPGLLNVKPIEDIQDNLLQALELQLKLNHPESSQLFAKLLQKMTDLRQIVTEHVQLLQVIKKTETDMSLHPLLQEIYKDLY
Sequence of Nuclear receptor subfamily 1 group I member 2 (Homo sapiens) (O75469 whole entry, looked up, the tested form may be a part): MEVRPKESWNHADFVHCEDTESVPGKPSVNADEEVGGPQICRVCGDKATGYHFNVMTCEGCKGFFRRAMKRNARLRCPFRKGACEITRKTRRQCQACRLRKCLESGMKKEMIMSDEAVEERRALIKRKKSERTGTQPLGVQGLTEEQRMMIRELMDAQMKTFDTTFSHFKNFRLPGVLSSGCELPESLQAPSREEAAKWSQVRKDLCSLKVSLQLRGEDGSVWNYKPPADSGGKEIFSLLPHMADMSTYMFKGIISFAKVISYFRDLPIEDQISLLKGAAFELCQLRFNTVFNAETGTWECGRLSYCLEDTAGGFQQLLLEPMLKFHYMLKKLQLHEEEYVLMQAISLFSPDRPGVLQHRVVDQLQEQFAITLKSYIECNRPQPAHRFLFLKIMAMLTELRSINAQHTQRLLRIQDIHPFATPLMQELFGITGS
Sequence of Transcriptional activator Myb (Homo sapiens) (P10242 whole entry, looked up): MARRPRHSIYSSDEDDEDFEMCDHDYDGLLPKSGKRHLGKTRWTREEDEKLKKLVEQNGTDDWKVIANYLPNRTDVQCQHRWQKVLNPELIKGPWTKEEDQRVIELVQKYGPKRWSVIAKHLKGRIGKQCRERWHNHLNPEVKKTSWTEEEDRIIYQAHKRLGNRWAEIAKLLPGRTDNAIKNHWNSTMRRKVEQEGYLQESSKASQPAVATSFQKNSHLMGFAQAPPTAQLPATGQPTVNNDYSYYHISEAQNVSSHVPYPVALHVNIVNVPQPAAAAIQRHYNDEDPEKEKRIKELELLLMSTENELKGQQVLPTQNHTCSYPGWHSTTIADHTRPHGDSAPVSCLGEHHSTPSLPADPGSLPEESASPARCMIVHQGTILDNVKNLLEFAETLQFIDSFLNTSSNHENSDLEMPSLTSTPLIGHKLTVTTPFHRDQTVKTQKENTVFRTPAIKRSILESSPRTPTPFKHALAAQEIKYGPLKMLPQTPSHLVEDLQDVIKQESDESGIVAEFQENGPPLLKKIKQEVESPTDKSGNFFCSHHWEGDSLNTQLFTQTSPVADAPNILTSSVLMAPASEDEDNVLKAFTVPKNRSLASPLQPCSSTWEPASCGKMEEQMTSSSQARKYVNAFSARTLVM
Sequence of Cellular tumor antigen p53 (Homo sapiens) (P04637 whole entry, looked up, the tested form may be a part): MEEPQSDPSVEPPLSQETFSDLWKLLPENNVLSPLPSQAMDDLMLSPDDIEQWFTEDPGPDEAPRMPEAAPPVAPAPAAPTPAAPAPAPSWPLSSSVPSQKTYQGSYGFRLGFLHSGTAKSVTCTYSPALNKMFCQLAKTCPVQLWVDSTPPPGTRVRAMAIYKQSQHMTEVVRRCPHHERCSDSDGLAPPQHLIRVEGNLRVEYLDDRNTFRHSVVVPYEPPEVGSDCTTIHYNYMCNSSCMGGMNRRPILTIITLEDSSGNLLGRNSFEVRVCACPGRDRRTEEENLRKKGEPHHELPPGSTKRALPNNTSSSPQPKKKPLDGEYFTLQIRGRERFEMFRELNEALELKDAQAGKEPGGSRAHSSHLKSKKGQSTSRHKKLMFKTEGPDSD
Sequence of human Peroxisome Proliferator-activated Receptor alpha (PPARa), PPARA (gene 5465) (Q07869 whole entry, looked up): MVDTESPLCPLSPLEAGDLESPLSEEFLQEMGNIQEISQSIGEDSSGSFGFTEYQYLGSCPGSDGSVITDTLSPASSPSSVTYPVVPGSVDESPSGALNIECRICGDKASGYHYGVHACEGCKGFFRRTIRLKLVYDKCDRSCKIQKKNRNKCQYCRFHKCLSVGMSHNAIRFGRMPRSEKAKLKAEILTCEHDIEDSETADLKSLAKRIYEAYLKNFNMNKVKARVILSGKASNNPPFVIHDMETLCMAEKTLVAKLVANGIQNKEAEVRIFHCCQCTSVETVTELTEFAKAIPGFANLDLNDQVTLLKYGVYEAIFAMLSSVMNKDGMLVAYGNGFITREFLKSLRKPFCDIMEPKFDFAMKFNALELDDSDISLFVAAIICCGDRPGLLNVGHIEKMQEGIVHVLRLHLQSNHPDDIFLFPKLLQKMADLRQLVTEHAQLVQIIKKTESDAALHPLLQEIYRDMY

On to `CCCCc1ccccc1`, for which the outcome in test [1], in [2], in test [3], in [4], in test [5] and in test [6] was inactive. Further, the result in [7], in test [8], in test [9], in test [10], in [11] and in test [12] was inactive.

Turning to `CC(O)C#N` (stereo not drawn), the call in [1], in [2], in test [3], in [13], in [4] and in test [5] was inactive. Also, the result in test [14] and in [15] was inactive.

As usually defined, the AC50 is the midpoint of the concentration-response curve, whichever way the signal moves. On to `CCOP(=S)(OCC)SCn1nnc2ccccc2c1=O`, for which the call in [1], in [3], in [13], in test [5], in test [7] and in test [8] was inactive. In addition, the result in test [9], in [10] and in test [11] was inactive. In addition, the AC50 in test [2] was 58.6 µM (active); in test [4], 1.6 µM (active); in test [6], 10.7 µM (active); in test [15], 28.5 µM (active); in test [12], 0.716 µM (active).

On to `CCOP(=S)(Oc1ccc([N+](=O)[O-])cc1)c1ccccc1` (stereo not drawn), for which the result in [1], in test [2], in test [3], in test [13], in test [5] and in test [6] was inactive. The result in test [7], in test [8], in test [9], in test [14], in test [10] and in test [15] was inactive. Also, the AC50 was 7.75 µM (active) in test [4], 13.5 µM (active) in test [11] and 1.2 µM (active) in test [12].

`Cn1[nH]nnc1=S`: the result in [1], in [2], in [3], in test [13], in test [4] and in test [5] was inactive. Also, the compound was classed as inactive in [16], in test [17], in test [18] and in [12].

In the case of `Oc1ccccc1Br`, the result in [1], in [2], in [3], in test [13], in test [4] and in test [5] was inactive. The result in test [17] and in test [12] was inactive.

For `O=P(Oc1ccccc1)(Oc1ccccc1)Oc1ccccc1`, the outcome in [1], in test [2], in [3], in test [13], in [16] and in test [14] was inactive. Moreover, the result in [10] was inactive. Moreover, the AC50 in test [4] was 28.5 µM (active); in test [5], 25.2 µM (active); in [6], 27.3 µM (active); in test [7] it was 32.2 µM (active); in [8], 27.6 µM (active); in test [9], 33.8 µM (active). The AC50 in [11] is 24.9 µM (active); in test [15], 5.5 µM (active); in [12] it was 0.693 µM (active).
